Rows were chosen to be rich in hits. Some 2.3% of all compounds tested hit in one or more screens of this group.
M1 ag: activates human CHRM1 receptor | P11229 | activation, % at 3 µM | CHO-K1 hM1, Fluo-8 calcium fluorescence, agonist mode; 0% DMSO, 100% acetylcholine EC100 | AID 588814 | 360,000 tested, 0.33% active;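 active = activation above the run's mean compound activation plus 3 SD, cut at about 16% in these data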;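 also: peak over basal fluorescence ratio within a 140 s kinetic read after compound addition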
Target sequence (P11229 whole entry, looked up): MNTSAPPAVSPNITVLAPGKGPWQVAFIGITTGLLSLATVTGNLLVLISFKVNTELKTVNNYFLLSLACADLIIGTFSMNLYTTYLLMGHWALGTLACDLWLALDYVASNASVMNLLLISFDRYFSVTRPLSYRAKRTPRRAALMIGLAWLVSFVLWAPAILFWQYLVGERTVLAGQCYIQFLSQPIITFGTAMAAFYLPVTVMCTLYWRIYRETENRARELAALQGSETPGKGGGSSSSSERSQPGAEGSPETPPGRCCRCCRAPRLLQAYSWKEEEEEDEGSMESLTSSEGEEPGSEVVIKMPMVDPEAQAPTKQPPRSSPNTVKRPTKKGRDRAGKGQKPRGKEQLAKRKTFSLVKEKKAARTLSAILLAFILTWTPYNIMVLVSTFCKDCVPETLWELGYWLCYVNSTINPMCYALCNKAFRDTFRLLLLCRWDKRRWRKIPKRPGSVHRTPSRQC
CHRM1 PAM: human CHRM1 positive allosteric modulation. CHO-K1 hM1, Fluo-8 calcium fluorescence, ACh EC20; 0% = ACh EC20, 100% = maximal ACh. AID 588819. P11229. 360,000 tested, 0.088% active. activation, % at 3 µM; in the data active = activation above about 19%, passing the limit was not always enough
CHO-K1 Ca PAM: M1 PAM counterscreen hit in parental CHO-K1 cells; ATP EC20, Fluo-8 calcium fluorescence; 0% at ATP EC20, 100% at ATP max; activation, % at 3 µM; 360,000 tested, 0.02% active; AID 602247;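 active = activation above the run cutoff, the mean activation of all test compounds plus 3 SD, cut at about 40% in these data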;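 also: peak over basal fluorescence ratio in a 140 s read after ATP addition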
CHO-K1 Ca antag: counter-screen for M1 antagonists: effect in parental CHO-K1 cells; 360,000 tested, 0.6% active; inhibition, % at 3 µM; ATP-induced calcium, Fluo-8 fluorescence; AID 602250;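 active = inhibition above a per-plate cutoff, the plate's mean sample inhibition plus 3 SD, cut at about 24% in these data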
M1 ag parental: nonselective activator or artifact in parental CHO-K1 cells; 360,000 tested, 0.48% active; Fluo-8 calcium fluorescence; scaled to maximal ATP response, vehicle zero; activation, % at 3 µM; AID 602248; in the data active = activation above about 15%;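 also: untransfected CHO-K1 host cells lacking M1 receptor as counterscreen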
M1 antag: human CHRM1 antagonism; P11229; CHO-K1 hM1, Fluo-8 calcium fluorescence, ACh EC80 antagonist; inhibition, % at 3 µM; 360,000 tested, 1.3% active;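 active = percent inhibition above its own plate's cutoff, namely the mean of that plate's compound wells plus 3 SD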;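 also: peak over basal fluorescence ratio during 140 s after agonist addition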
Of the large screens only hits and unclear results are named; the others gave an inactive call; ! = not confirmed by another sample.

CCOC(=O)C1CCCN(CCC(=O)Nc2ccc(Br)cc2)C1 (stereo not drawn)	none
COc1ccc(NC(=O)CSc2nc(N)c(NC(=O)c3ccccc3F)c(=O)[nH]2)cc1	none
CC(C)C(C(=O)Nc1nccs1)c1ccc(Cl)cc1 (stereo not drawn)	none
CN(C(=O)CCc1ccccc1F)C1CCCN(Cc2ccccc2F)C1 (stereo not drawn)	none
Cc1ccc(-n2nnnc2SCn2nnc3ccccc3c2=O)c(C)c1	CHO-K1 Ca antag 24
Cc1ccc(CC(=O)NC2CCSC2=O)cc1 (stereo not drawn)	none
Cc1ccc(S(=O)(=O)N2CCCCC2CCNC(=O)C(=O)NCc2ccccc2)cc1 (stereo not drawn)	none
N#CC1=C(N)OC2=C(C(=O)CC(c3ccccc3)C2)C1c1ccc2c(c1)OCO2 (stereo not drawn)	M1 antag 62
Cc1ccc(NC(=O)C(OC(=O)c2ccc(F)cc2)c2ccccc2)cc1Cl (stereo not drawn)	M1 antag 40
CC(OC(=O)c1ccc(F)c(S(=O)(=O)N2CCOCC2)c1)C(=O)NC1CCCC1 (stereo not drawn)	CHO-K1 Ca antag 27
O=C(Nc1nnc(S(=O)(=O)N2CCCCCC2)s1)c1ccccc1F	M1 antag 31
N#Cc1c(-c2ccccc2)cc2nc3ccccc3n2c1N	none
C[C@@H]1C2CC(C/C2=N\NC(=O)c2ccncc2)C1(C)C (stereo partly drawn)	none
O=C1CN(C(=O)c2cc3ccccc3oc2=O)C(c2ccc(F)cc2)c2cc(F)ccc2N1 (stereo not drawn)	CHO-K1 Ca antag 25
O=C(c1ccc(OC2CCN(CCc3ccccc3)CC2)cc1)N1CCCCC1CCCO (stereo not drawn)	M1 antag 30
COC(=O)c1cc(Br)c(N)cc1OC	none
CCc1ccc(C(C)NC(=S)NCc2ccc(F)cc2)cc1 (stereo not drawn)	M1 antag 40.3
O=C(CN1CCCCC1)N1CCCc2ccccc21	none
Cc1ccc(OCCCCNC2CCCC(C)C2C)c(C)c1 (stereo not drawn)	M1 antag 48
Cn1nnnc1SCC(=O)NC(=O)c1cccc([N+](=O)[O-])c1	none
CCC(C)NC(=O)c1c(N)n(/N=C/c2cccnc2)c2nc3ccccc3nc12 (stereo not drawn)	CHO-K1 Ca antag 25
Cc1cccc(NS(=O)(=O)c2ccc(C(=O)N3CC(C)OC(C)C3)cc2)c1C (stereo not drawn)	none
O=C1NC(=S)S/C1=C\C=C\c1ccc([N+](=O)[O-])o1	M1 ag 17, CHO-K1 Ca antag 44, M1 ag parental 26, M1 antag 55
Cc1ccc(Cl)cc1N1CCN(C(=O)CSc2nnc3n2C(C)(C)Cc2ccccc2-3)CC1	M1 antag 50
Cc1ccc(S(=O)(=O)N2C[C@H]3C(=O)C[C@@H](c4ccccc4F)N(S(=O)(=O)c4ccc(C)cc4)[C@H]3C[C@H]2c2ccccc2)cc1	CHO-K1 Ca antag 31.0
CNC(=O)c1cc2cc(OC)ccc2oc1=O	none
COc1ccc(CCn2c(N)cc(=O)[nH]c2=O)cc1OC	M1 antag 28
O=C(CSc1ccc(S(=O)(=O)N2CCOCC2)cn1)Nc1ccc(F)c(F)c1	M1 antag 38.8
COCC1CCN(C(=O)CCc2nnc(C3(c4ccc(Cl)cc4)CCC3)o2)CC1	none
CCOC(=O)C1CCCN(C(=O)Cn2nc(C)n3c(cc4c(OC)cccc43)c2=O)C1 (stereo not drawn)	M1 ag 21
C[n+]1c2cc(N)ccc2cc2ccc(N)cc21	M1 ag 205, CHO-K1 Ca antag 25!, M1 ag parental 210
Cc1nn(C)c(C)c1CN(C)S(=O)(=O)c1ccc2ccccc2c1	CHO-K1 Ca antag 25, M1 antag 24
COc1cc(NS(=O)(=O)c2ccc(NC(=S)NC(=O)c3ccco3)cc2)ncn1	M1 ag parental 18
O=C1CN(C(=O)COc2ccc(Br)cc2)c2ccccc2N1	none
CCCCn1c(CN2CCN(C)CC2)nc2ccccc21	M1 antag 31
O=C(c1ccco1)N1CCN(C(=O)c2ccc(Br)o2)CC1	none
Cc1ccnc(NC(=O)C2CC(=O)N(c3ccc4c(c3)OCCO4)C2)c1 (stereo not drawn)	none
Cc1ccc(/C=C/C(=O)O)cc1S(=O)(=O)N1CCCCC1	CHRM1 PAM 24, M1 antag 40
NCCCC[C@H]1CN=C(N)N1CCC12CC3CC(CC(C3)C1)C2	M1 antag 59
